SIRT5 block = inhibitors of human sirtuin-5 desuccinylase. Q9NXA8. Purified SirT5, succinyl-peptide AMC, trypsin-coupled fluorescence. inhibition, % at 15 µM. 330,000 tested, 1.1% active; in the data active = inhibition above about 15%
CASP6 VEID inh = inhibitors of human caspase-6. P55212. purified caspase-6, Z-VEID-R110 cleavage fluorescence. inhibition, % at 12.5 µM. 350,000 tested, 0.53% active. AID 686996;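 active = mean inhibition across replicates at least about 35%, with every replicate also reaching that limit, limit read from the data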;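 note: 0% = median of neutral control wells and 100% = no fluorescence left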
PfHsp90 yeast 2 = reduces growth (ATP signal) of yeast expressing P. falciparum Hsp90 | S. cerevisiae expressing PfHsp90, BacTiter-Glo ATP, 48 h; yeast lacking PDR1 and PDR3 efflux regulators | inhibition, % at 9.4 µM | 310,000 tested, 0.32% active | AID 504621;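 active = every replicate shows inhibition above about 80%, whatever the replicate mean, limit read from the data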;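 note: 0% = DMSO neutral controls and 100% = 20 µM radicicol positive controls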
NSD2 inh = inhibitors of human histone methyltransferase NSD2. O96028. NSD2 peptide methylation, AlphaScreen, 120 min. inhibition, % at 12.5 µM. 310,000 tested, 0.54% active. AID 743445; in the data active = inhibition above about 50%
Target sequence (O96028 whole entry, looked up): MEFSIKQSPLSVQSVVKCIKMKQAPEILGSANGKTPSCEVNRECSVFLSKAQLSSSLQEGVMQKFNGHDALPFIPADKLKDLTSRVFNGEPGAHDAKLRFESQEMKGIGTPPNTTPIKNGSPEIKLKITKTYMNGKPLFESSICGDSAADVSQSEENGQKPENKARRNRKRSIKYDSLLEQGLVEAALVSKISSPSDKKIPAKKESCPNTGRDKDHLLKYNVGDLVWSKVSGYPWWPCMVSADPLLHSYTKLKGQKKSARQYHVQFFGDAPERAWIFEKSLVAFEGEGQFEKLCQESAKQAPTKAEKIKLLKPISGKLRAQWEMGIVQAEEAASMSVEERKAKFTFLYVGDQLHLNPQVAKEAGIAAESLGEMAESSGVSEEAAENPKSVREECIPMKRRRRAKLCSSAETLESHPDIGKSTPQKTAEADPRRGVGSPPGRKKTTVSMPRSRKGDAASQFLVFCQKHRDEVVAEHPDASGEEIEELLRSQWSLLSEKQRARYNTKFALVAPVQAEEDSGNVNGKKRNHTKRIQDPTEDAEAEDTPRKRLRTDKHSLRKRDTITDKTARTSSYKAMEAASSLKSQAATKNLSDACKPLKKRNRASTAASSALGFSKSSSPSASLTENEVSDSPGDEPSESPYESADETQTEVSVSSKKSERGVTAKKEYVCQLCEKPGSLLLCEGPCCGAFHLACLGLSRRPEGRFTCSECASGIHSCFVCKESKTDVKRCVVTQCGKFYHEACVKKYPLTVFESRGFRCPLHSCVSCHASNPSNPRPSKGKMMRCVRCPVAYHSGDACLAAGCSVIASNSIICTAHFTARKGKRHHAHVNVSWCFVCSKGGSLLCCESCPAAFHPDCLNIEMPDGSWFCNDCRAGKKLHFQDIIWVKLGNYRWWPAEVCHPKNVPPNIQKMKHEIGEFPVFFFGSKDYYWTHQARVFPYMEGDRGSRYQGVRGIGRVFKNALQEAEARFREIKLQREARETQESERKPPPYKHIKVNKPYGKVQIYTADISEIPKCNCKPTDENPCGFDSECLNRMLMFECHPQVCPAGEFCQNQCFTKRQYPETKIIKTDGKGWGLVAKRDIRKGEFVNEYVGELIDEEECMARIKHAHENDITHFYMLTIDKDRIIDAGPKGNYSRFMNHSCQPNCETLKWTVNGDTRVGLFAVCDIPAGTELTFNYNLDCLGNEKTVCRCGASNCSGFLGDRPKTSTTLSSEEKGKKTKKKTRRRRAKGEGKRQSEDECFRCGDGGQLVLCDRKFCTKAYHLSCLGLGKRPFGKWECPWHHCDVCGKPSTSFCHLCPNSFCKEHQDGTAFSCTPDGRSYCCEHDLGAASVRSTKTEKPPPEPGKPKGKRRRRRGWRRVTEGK
ARNT-TACC3 inh = disrupts binding between human ARNT and TACC3; AlphaScreen His-ARNT PAS-B/GST-TACC3 binding, luminescence; TACC3 fragment carries E629A point mutation; inhibition, % at 9.99 µM; 390,000 tested, 0.66% active;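 active = mean inhibition of replicates at least 50% and at least half of replicates each reaching 50%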;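 note: 0% = complete ARNT plus TACC3 wells and 100% = ARNT alone without TACC3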
CASP1 counter = blocks human caspase-1 in a selectivity counter-screen. activity change, negative = inhibition, % at 35 µM. shares compounds with CASP6 VEID inh. 100 tested, under 10 active. AID 743289. purified caspase-1, Z-YVAD-R110 cleavage fluorescence;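 active = compounds lowering fluorescence whose fitted half-maximal concentration is no more than twice their top tested dose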
* marks the source's active call; other numbers are inactive results; nt = no result shown. An excerpt weighted towards active compounds, which were near 2.1% of everything screened.

SMILES	SIRT5 block	CASP6 VEID inh	PfHsp90 yeast 2	NSD2 inh	ARNT-TACC3 inh	CASP1 counter
C/C=C/c1ccc([C@@H]2[C@H](CO)N(C(=O)COC)[C@H]2CNC(=O)CC)cc1	5	-3	nt	nt	-10	nt
CO[C@@H]1CN(C)C(=O)c2cc(NC(C)=O)ccc2OC[C@H](C)N(C(=O)c2cnccn2)C[C@H]1C	0	nt	nt	nt	0	nt
N#CCN1C(=S)N=C(Nc2cccc(Cl)c2)C12CCCCC2	nt	nt	5	nt	-4	nt
O=C(O)C1CCCCC1C(=O)Nc1cccc(Br)c1 (stereo unspecified)	nt	75*	12	nt	nt	-2
COc1ccc(NC(=O)CN(C)C(=O)c2cccc(-n3cccc3)c2)cc1	4	51*	-7	9	1	-3
Cc1ccc(S(=O)(=O)/N=C2\C=C(NS(=O)(=O)c3ccccc3)C(=O)c3ccccc32)c(C)c1	0	9	3	5	8	nt
CCCCN(C(=O)c1cccc(-n2cccc2)c1)c1c(N)n(CCC)c(=O)[nH]c1=O	1	41*	nt	0	-1	8
COc1cc(NC(C)CCCNC(C)C)c2ncccc2c1OC (stereo unspecified)	nt	38*	13	111*	59*	1
Cc1ccc(-n2cc(CN3CCN(c4ccccn4)CC3)c(-c3ccc(F)cc3)n2)cc1	0	-4	nt	2	-12	nt
C[C@@H]1CN([C@@H](C)CO)C(=O)c2cc(C#Cc3ccc(F)cc3)cnc2O[C@@H]1CN(C)C	1	-23	nt	nt	1	nt
O=C(O)/C(=C\c1ccc(Cl)c([N+](=O)[O-])c1)c1ccc(S(=O)(=O)N2CCCC2)s1	9	70*	14	49	nt	11
CC(=O)N(C)C[C@@H]1Oc2ncc(-c3cccc(F)c3)cc2C(=O)N([C@@H](C)CO)C[C@@H]1C	-3	0	nt	nt	-8	nt
COc1ccc(NC(=S)NC(=O)/C=C/c2ccco2)c(OC)c1	1	0	4	1	9	nt
C[C@@H]1CN([C@@H](C)CO)C(=O)c2cc(NS(=O)(=O)c3ccc(Cl)cc3)ccc2O[C@@H](C)CCCCO[C@H]1CN(C)S(=O)(=O)c1cccs1	0	1	nt	nt	4	nt
Oc1cc(O)cc(C=Cc2ccc(O)c(O)c2)c1	nt	76*	nt	90*	nt	-8
Cc1ccc(NC(=O)CN(C)C(=O)c2cccc(-n3cccc3)c2)cc1	2	82*	nt	24	2	11
O=C(C[C@@H]1C[C@H]2c3cc(NC(=O)NC4CCCCC4)ccc3O[C@H]2[C@H](CO)O1)NCc1ccccn1	1	75*	nt	nt	-46	1
O=C(O)CC(CCc1ccccc1)OC1OC(CO)C(O)C(O)C1O (stereo unspecified)	3	71*	nt	nt	-3	22
COc1ccc(N2CCN(C(=O)CCc3cc(OC)c(OC)c(OC)c3)CC2)cc1	-8	-3	-11	1	-3	nt
O=c1cc2oc3cc(O)c(O)cc3c(-c3ccccc3[N+](=O)[O-])c-2cc1O	16*	96*	83*	128*	0	-1
CCOC(=O)c1c(C)[nH]c(C)c1S(=O)(=O)NCC1CCN(Cc2ccc(C)cc2)CC1	-1	-23	-1	nt	3	nt
Cc1ccc(S(=O)c2ccc([N+](=O)[O-])c3nonc23)cc1 (stereo unspecified)	15*	91*	nt	66*	nt	21
CCCN(C(=O)c1cccc(-n2cccc2)c1)c1c(N)n(Cc2ccccc2)c(=O)[nH]c1=O	8	71*	nt	1	-1	9
C[C@@H]1CN([C@H](C)CO)C(=O)c2cc(NS(=O)(=O)c3ccccc3)ccc2O[C@@H](C)CCCCO[C@@H]1CN(C)Cc1ccc(C(F)(F)F)cc1	0	-1	nt	nt	-1	nt
Cc1ccc(-c2ccc([C@@H]3[C@@H](CO)N4CCCCN(C(=O)c5ccc(F)cc5)C[C@@H]34)cc2)cc1	5	-3	nt	nt	2	nt
CCCc1nc2c(=O)n(C)c(=O)nc-2n(C)n1	1	96*	-31	nt	10	-12
Cc1ccnc(NC(=O)c2cccc(NC(=O)c3ccc(Cl)cc3Cl)c2)c1	nt	nt	nt	3	nt	nt
O=c1[nH]c(Nc2ccccc2Cl)cc2ccccc12	1	88*	-36	nt	37*	-9
